Assay outcomes as filed in PubChem BioAssay.
The full list was thinned out, with hits kept by preference.
PD-1 reversal = activators reversing PD-1 mediated T-cell inhibition; primary human CD4 T cells, PD-L1 beads, CellTiter-Glo 96 h; activation, % (test concentration not listed); 29,000 tested, under 10 active; AID 2316; call rule not given here
STK33 kin inh = blocks human STK33 kinase activity. Q9BYT3. ADP-Glo luminescence, MBP substrate. inhibition, % at 12.5 µM. hit rate 0.44% among 27,000; in the data active = inhibition above about 20%; inconclusive = no clear call, values can overlap the other calls
Target sequence (Q9BYT3 whole entry, looked up): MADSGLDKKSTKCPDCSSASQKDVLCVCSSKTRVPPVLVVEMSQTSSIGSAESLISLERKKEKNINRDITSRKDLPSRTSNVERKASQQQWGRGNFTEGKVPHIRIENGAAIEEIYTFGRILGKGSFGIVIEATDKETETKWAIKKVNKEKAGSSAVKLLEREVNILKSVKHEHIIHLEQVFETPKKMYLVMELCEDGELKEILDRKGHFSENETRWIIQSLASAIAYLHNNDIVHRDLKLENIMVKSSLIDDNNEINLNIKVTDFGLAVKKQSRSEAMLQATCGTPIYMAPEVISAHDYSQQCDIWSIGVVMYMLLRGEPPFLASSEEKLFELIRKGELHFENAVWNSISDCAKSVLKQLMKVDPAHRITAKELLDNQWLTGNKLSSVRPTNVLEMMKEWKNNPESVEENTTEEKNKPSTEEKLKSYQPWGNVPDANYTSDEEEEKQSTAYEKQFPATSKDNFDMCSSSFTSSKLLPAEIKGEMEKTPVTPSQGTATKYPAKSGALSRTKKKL
NOMO-1 viab = STK33 inhibitor candidate reducing NOMO-1 cell viability; AID 2330; inhibition, % (concentration not given with the values); hit rate 7.5% among 37,000; NOMO-1 AML viability, CellTiter-Glo luminescence, 72 h; in the data active = inhibition above about 80%; inconclusive = no clear call, values can overlap the other calls
Numbers stand for hits; 0 = inactive; ? = inconclusive; - = not tested or not shown.

SMILES	PD-1 reversal	STK33 kin inh	NOMO-1 viab
Cn1c(=O)c2c(nc(NCc3cccnc3)n2Cc2ccc(Cl)cc2Cl)n(C)c1=O	0	0	0
CCCC1=C(C(=O)OCC)C(c2cc(Br)c(O)c(OC)c2)NC(=O)N1 (stereo not given)	0	-	0
C[C@@H]1CN([C@@H](C)CO)C(=O)Cc2cc(NC(=O)Cc3cn(C)c4ccccc34)ccc2O[C@@H]1CN(C)Cc1ccc(Oc2ccccc2)cc1	0	0	115
C[C@@H]1CN([C@H](C)CO)C(=O)Cc2cc(NS(=O)(=O)c3ccc(F)cc3)ccc2O[C@H]1CN(C)Cc1ccc(C(=O)O)cc1	0	0	0
COc1ccc(S(=O)(=O)Nc2cccc3c2O[C@H](CN(C)Cc2ccc(C(=O)Nc4ccccc4N)cc2)[C@H](C)CN([C@@H](C)CO)C3=O)cc1	0	-	127.2
O=C(CC1(O)C(=O)N(CCc2ccccc2)c2ccc(Cl)cc21)c1ccco1 (stereo not given)	-	0	0
CSc1sc(-c2ccn[nH]2)c(-c2ccco2)c1C#N	0	-	0
COc1ccccc1CCNC(=O)c1cc(-c2ccccn2)nc2ccc(Br)cc12	0	0	0
C[C@H](CO)N1C[C@H](C)[C@H](CN(C)Cc2ccc(C(=O)O)cc2)Oc2ccc(NS(=O)(=O)c3ccc(F)cc3)cc2CC1=O	-	0	0
Cc1ccc(S(=O)(=O)Nc2ccc3c(c2)C(=O)N([C@@H](C)CO)C[C@@H](C)[C@H](CN(C)Cc2ccc(-c4ccccc4)cc2)O3)cc1	0	-	123
COc1ccc(NC(=O)CSc2nnc(N)n2-c2ccccc2)cc1	-	0	0
Cc1ccc(S(=O)(=O)Nc2ccc3c(c2)C(=O)N([C@@H](C)CO)C[C@H](C)[C@@H](CN(C)Cc2ccc(-c4ccccc4)cc2)O3)cc1	0	-	0
C[C@H]1CN([C@@H](C)CO)C(=O)Cc2cc(NC(=O)Nc3ccc(F)cc3)ccc2O[C@H]1CN(C)Cc1ccc(-c2ccccc2)cc1	0	0	110
C[C@H](CO)N1C[C@H](C)[C@H](CN(C)Cc2ccc(C(F)(F)F)cc2)Oc2ccc(NC(=O)Nc3ccc(F)cc3)cc2CC1=O	0	0	113
FC(F)(F)c1nc2ccc(Cl)cc2[nH]1	0	-	121
COc1ccc(-c2cc(=O)c3ccccc3o2)cc1	-	0	0
Cc1ccc(C(=O)CC(C(=O)O)N2CCN(C)CC2)cc1 (stereo not given)	0	0	0
COC(=O)[C@@H]1[C@H]2C[C@H]3c4[nH]c5ccccc5c4CCN3C[C@@H]2CC[C@@H]1O	0	0	0
CC1(C)C[C@H]2C3=CCC4[C@@]5(C)CC[C@H](O[C@@H]6O[C@H](CO)[C@@H](O)[C@H](O)[C@H]6O)C(C)(C)C5CC[C@@]4(C)[C@]3(C)CC[C@@]2(C(=O)O[C@@H]2O[C@H](CO)[C@@H](O)[C@H](O)[C@H]2O)CC1O (stereo not given in full)	0	0	0
O=C(NCCN1CCOCC1)C(=O)Nc1cccc(F)c1	0	0	0
Cc1noc(C)c1S(=O)(=O)Nc1ccc2c(c1)C(=O)N([C@H](C)CO)C[C@@H](C)[C@@H](CN(C)Cc1ccc(Oc3ccccc3)cc1)O2	0	-	105
CSC1=C(C#N)C(=O)NC(c2ccc(Cl)cc2)S1 (stereo not given)	0	-	116
C[C@@H]1CCCCO[C@@H](CN(C)S(=O)(=O)c2ccc(Cl)cc2)[C@@H](C)CN([C@H](C)CO)C(=O)c2cc(NS(=O)(=O)c3ccc(F)cc3)ccc2O1	-	0	103
Oc1c(C(Nc2ccccn2)c2c(F)cccc2Cl)cc(Cl)c2cccnc12 (stereo not given)	-	0	108
CC(O)CC(=O)c1cc(O)ccc1O (stereo not given)	0	0	0
SMILES	PD-1 reversal	STK33 kin inh	NOMO-1 viab
C[C@@H]1CN([C@@H](C)CO)C(=O)c2cc(NS(=O)(=O)c3ccc(F)cc3)ccc2O[C@H]1CN(C)Cc1ccccc1	0	-	0
C[C@H]1CN([C@@H](C)CO)C(=O)c2cccc(NS(=O)(=O)c3ccc(Cl)cc3)c2O[C@H]1CN(C)Cc1ccc(-c2ccccc2)cc1	0	-	84
Cc1ccc(-c2noc(CCC(=O)Nc3cccc([N+](=O)[O-])c3)n2)cc1	0	0	0
COc1ccc(CN(C)C[C@H]2Oc3c(NC(=O)Nc4ccc(F)cc4)cccc3C(=O)N([C@@H](C)CO)C[C@@H]2C)cc1	-	-	0
CCc1oc2ccccc2c1C(=O)c1ccc(OC(C)=O)cc1	0	-	136
Fc1cccc(Cl)c1CSC1=NCCN1	0	-	136
C[C@@H]1CN([C@H](C)CO)C(=O)c2cc(NC(=O)CCC(F)(F)F)ccc2O[C@H]1CN(C)Cc1ccc(C(=O)Nc2ccccc2N)cc1	0	-	0
O=S(=O)(/N=C1\SCCN1S(=O)(=O)c1ccc(Cl)cc1)c1ccc(Cl)cc1	0	-	0
Nc1nc(CSc2ccccn2)nc(Nc2ccccc2)n1	-	0	0
COc1cc2c(ccc3cc(OC)c(OC)c(O)c32)cc1O	0	30	0
COc1ccc(CCN2C(=O)CSC2=NC2CC2)cc1OC	0	-	0
OC(CCN1CCCCC1)(c1ccccc1)C1CCCCC1 (stereo not given)	-	0	0
O=c1cc(-c2ccccc2)nc2cc(-c3ccccc3)[nH]n12	0	0	107
O=C(Nc1ccc(OCc2nc3ccccc3s2)cc1)c1ccc(Cl)cc1	0	0	0
COc1ccc(C(=C2C(=O)Nc3ccccc32)c2ccc(OC)cc2)cc1	0	0	0
C=CC(C)(C)[C@@]12C[C@H]3C(=O)N[C@H]([C@@H](C)CC)C(=O)N3[C@@H]1Nc1ccccc12	0	0	0
Cc1cccc(NC(=O)C2CC(=O)n3c(nc4ccccc43)N2)c1 (stereo not given)	-	0	0
C[C@@H]1CN([C@@H](C)CO)C(=O)c2cccc(NC(=O)c3nc4ccccc4s3)c2O[C@@H]1CN(C)Cc1ccc2c(c1)OCO2	0	-	90
C[C@@H]1CN([C@H](C)CO)C(=O)c2cccc(NC(=O)Nc3ccc4c(c3)OCO4)c2O[C@H]1CN(C)Cc1ccc(Cl)c(Cl)c1	0	-	87
Cc1cccc(OCCn2c(C(C)O)nc3ccccc32)c1 (stereo not given)	0	0	0
C[C@@H]1CN([C@@H](C)CO)C(=O)Cc2cc(NS(=O)(=O)c3ccc(F)cc3)ccc2O[C@@H]1CN(C)Cc1ccc(C(F)(F)F)cc1	0	0	103
CC(C)NC(=O)Nc1ccc2c(c1)CC(=O)N([C@@H](C)CO)C[C@H](C)[C@H](CN(C)Cc1ccc(Oc3ccccc3)cc1)O2	-	0	0
O=C(COc1ccccc1[N+](=O)[O-])Nc1cccc(Cl)c1N1CCOCC1	0	0	83
Cc1ccccc1-c1cc(C(=O)NCCCn2cc(Br)cn2)c2ccccc2n1	-	0	0
C[C@H](CO)N1C[C@H](C)[C@H](CN(C)Cc2ccc3c(c2)OCO3)Oc2c(NC(=O)Nc3cccc4ccccc34)cccc2C1=O	0	-	0
SMILES	PD-1 reversal	STK33 kin inh	NOMO-1 viab
CCCC(=O)N(Cc1cc2cccc(C)c2[nH]c1=O)c1ccc(C)cc1	0	0	0
C[C@@H]1CN([C@@H](C)CO)C(=O)c2cccc(NC(=O)c3ccc(-c4nccs4)cc3)c2O[C@@H]1CN(C)Cc1ccc(C(=O)O)cc1	-	-	0
COc1ccc(CN2C(=O)C(O)(CC(=O)c3cccs3)c3ccccc32)cc1OC (stereo not given)	0	0	106
C[C@@H]1CN([C@@H](C)CO)C(=O)c2cccc(NC(=O)Nc3ccc4c(c3)OCO4)c2O[C@H]1CN(C)Cc1ccc(C(F)(F)F)cc1	0	-	108.7
CCOc1ccccc1Nc1nc(N)nc(CN2CCCCC2C)n1 (stereo not given)	-	0	0
CC1(C)CC[C@]2(C(=O)O[C@@H]3O[C@H](CO)[C@@H](O)[C@H](O)[C@H]3O)CC[C@]3(C)C(=CCC4[C@@]5(C)CC[C@H](O[C@@H]6O[C@H](C(=O)O)[C@@H](O[C@@H]7O[C@H](CO)[C@@H](O)[C@H](O)[C@H]7O)[C@H](O)[C@H]6O)C(C)(C)C5CC[C@]43C)C2C1 (stereo not given in full)	0	0	0
